Most compounds without a hit are left out; they make up all but 12% or so of the library.
BAZ2B inh: inhibitors of human BAZ2B bromodomain. Q9UIF8. AlphaScreen BAZ2B-H3K14Ac peptide displacement. Potency, µM (series often up to 114 µM), inactives show top-dose activity change, negative = inhibition, hits mostly inhibitors. 4.4% of 360,000 active; note: % is set by controls: 0 for no effect and ±100 for the full control effect; nearly all actives have a fitted effect of over 60% in size
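Protein-peptide AlphaScreen: BAZ2B 50 nM, b-H3K14Ac 50 nM, 1x PBS pH 7.4 + 0.01% Tween-20. Preincubation 30 min RT; cpd 30 min RT (top 110 uM); beads 20 min RT, light-protected.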
Sfp inh: blocks B. subtilis Sfp PPTase activity; Q9F4F7; Biochemical Sfp PPTase activity, qHTS; Potency, µM, for the others: largest response in the series, negative = inhibition, usual class: inhibitors; 3.5% of 310,000 active; AID 1490;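 note: the enzyme is Sfp with the accession as filed and its product quenches rhodamine fluorescence; 0% = enzyme reaction without inhibitor and -100% = no enzyme wells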
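Fluorescence-quenching assay with 15 nM Sfp, 5 uM rhodamine-CoA and 12.5 uM BHQ-2-labelled ybbR peptide in pH 7.6 Hepes/MgCl2 buffer. Enzyme was pre-incubated with compound for 15 min at room temperature. Rate was taken from the 30-min fluorescence change (525/598 nm).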
L3MBTL1 block: blocks human L3MBTL1; 0.66% of 230,000 active; Q9Y468; Potency, µM (top dose mostly 57.1 µM), for inactives: top-dose activity, negative = inhibition, usual class: inhibitors; AlphaScreen L3MBTL1–H3K9me1 peptide binding; note: % is set by controls: 0 for no effect and ±100 for the full control effect; nearly all actives have a fitted effect of over 60% in size
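AlphaScreen proximity signal between nickel-chelate acceptor and streptavidin donor beads (final 10 ug/mL) reports binding of 50 nM L3MBTL1 to 75 nM biotin-H3 K9me1 peptide; complex incubated with compounds 30 min at room temperature; cefsulodin titration as control.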
JMJD2A Tudor: JMJD2A Tudor domain (human) inhibition; Potency, µM (titrated, usually from 114 µM), for the others: top-dose activity change, negative = inhibition, actives largely listed as inhibitors; AlphaScreen JMJD2A-Tudor / H3K4me3 peptide binding; 4.4% of 390,000 active; O75164; note: % is set by controls: 0 for no effect and ±100 for the full control effect; nearly all actives have a fitted effect of over 50% in size
Target sequence (O75164 whole entry, looked up, the tested form may be a part): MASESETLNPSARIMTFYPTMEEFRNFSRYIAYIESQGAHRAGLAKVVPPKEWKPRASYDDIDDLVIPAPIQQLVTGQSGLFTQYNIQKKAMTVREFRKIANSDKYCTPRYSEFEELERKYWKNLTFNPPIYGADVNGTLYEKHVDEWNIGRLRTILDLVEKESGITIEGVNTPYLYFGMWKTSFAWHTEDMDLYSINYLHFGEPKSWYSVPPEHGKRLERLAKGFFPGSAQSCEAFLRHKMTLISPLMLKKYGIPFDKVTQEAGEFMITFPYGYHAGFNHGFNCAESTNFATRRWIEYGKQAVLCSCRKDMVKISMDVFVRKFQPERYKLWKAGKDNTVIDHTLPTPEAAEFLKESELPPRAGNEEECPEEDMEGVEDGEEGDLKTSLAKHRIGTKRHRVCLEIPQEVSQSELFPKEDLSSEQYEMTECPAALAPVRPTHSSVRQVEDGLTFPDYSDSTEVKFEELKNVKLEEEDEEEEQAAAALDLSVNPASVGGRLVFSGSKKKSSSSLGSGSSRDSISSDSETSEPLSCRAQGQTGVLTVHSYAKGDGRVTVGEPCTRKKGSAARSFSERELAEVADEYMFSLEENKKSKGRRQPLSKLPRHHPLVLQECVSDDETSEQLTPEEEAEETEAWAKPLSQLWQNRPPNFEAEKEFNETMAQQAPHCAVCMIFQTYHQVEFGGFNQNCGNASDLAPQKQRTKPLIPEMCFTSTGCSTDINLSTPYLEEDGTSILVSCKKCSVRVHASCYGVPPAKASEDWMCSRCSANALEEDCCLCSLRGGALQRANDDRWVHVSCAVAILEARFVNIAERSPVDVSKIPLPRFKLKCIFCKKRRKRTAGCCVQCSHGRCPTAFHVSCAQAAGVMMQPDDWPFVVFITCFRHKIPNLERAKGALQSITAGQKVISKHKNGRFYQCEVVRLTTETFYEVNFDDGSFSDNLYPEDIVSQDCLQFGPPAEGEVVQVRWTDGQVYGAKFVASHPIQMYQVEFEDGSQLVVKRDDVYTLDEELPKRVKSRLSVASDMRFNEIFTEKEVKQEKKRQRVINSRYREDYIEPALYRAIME
G9a block: inhibitors of human histone lysine methyltransferase G9a; Q96KQ7; G9a H3K9 monomethylation, AlphaScreen, 2 h; Potency, µM (highest dose often 102 µM), inactives show top-dose activity, negative = inhibition, hits mostly inhibitors; 8.8% of 350,000 active; AID 504332; note: % is set by controls: 0 for no effect and ±100 for the full control effect; nearly all actives have a fitted effect of over 75% in size
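Readings reflect AlphaScreen signal from monomethyl-H3K9 antibody detection. HMT at 20 nM; substrate b-H3K9 500 nM; cofactor SAM 20 uM; 2 h RT reaction; compounds tested as titrations in qHTS with 15 min preincubation.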
HP1b chromo inh: inhibitors of HP1-beta chromodomain binding to methylated histone tails; P83916; AlphaScreen HP1-beta / biotin-H3K9me3 peptide binding; Potency, µM (top dose mostly 114 µM), for the others: at the top dose activity change, negative = inhibition, usual class: inhibitors; 0.56% of 390,000 active; note: nearly all actives have a fitted effect of over 70% in size
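Compound inhibition of the preformed complex between 50 nM HP1-beta and 50 nM biotinylated H3K9me3 peptide was read by AlphaScreen. Buffer was PBS pH 7.4 with 0.01% Tween-20. Incubations ran 30 min at room temperature, with 10 ug/mL donor/acceptor beads.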
* = called active by the depositor; u = inconclusive; x = not tested or not shown; ! = not confirmed by another sample; [ ] = dose if it differs, or a comment. Calls come from the whole dose curve; as a rule, active = well fitted curve in the direction sought with a large enough effect; inconclusive = small, poorly fitted or top-dose-only effect, or another doubt; inactive = no such curve, though single readings can be large; an effect the other way counts as inactive or inconclusive. Potency is the fitted concentration of half-maximal effect.

SMILES | BAZ2B inh | Sfp inh | L3MBTL1 block | JMJD2A Tudor | G9a block | HP1b chromo inh
Cc1cc2c(Nc3ccc(O)cc3)ncnc2s1 | u | 1% | -10% | -13% | 56µM* | 37%
N#Cc1ccsc1NC(=O)c1ccccn1 | 10µM* | u | -24% | 20µM* | u | 9%
Cc1cc(C)n(-c2nc(C(=O)O)cs2)n1 | u | 10% | -14% | -7% | 50µM* | 17%
COc1ccccc1N1CCN(C(=O)c2cc3c(=O)n(C)c4ccccc4c3s2)CC1 | x | x | x | 2% | 9%[59 µM] | 16%
COc1cccc(NC(=O)C2C3C=CC4(O3)C2C(=O)N(CCCN2CCC(C)CC2)C4C(=O)NC2CCCCC2)c1 (configuration not stated) | -1% | 21% | x | -1% | 45µM* | 47%
CN(C)/C=C1\NC(=S)N(c2ccc(Cl)cc2)C1=O | u | 32µM* | -8% | 45µM* | 5.6µM* | u
COc1cccc(Cn2c(=O)n(-c3ccccc3C)c(=O)c3c2c2cc(C)ccc2n3C)c1 | -20% | x | x | 10% | u | 45%
Cc1cc(N2CCCCC2)nc2ccc(NC(=O)CCC(=O)N3CCN(c4ccccc4)CC3)cc12 | 5% | x | x | -33% | 4%[59 µM] | 1%
CCn1c(-c2cccnc2)n[nH]c1=S | u | 89µM* | -4% | 22µM* | 27%[0.501 µM] | 14%
COc1ccc(/C=N/OCC(=O)OCC(=O)N(C)c2ccccc2)cc1 | -2% | x | 3% | -2% | 50µM* | 21%
CCN(CC)c1ccc(/C=N/NC(=O)c2c[nH]c3ccccc23)cc1 | u | 11% | -15% | -33% | 8.9µM* | 3%
C=CCn1c(-c2oc3nc(-c4ccccc4)cc(-c4ccccc4)c3c2N)n[nH]c1=S | -32% | -29% | 8% | u | 32µM* | u
Cc1c(CCC(=O)NCCc2ccc(Cl)cc2)c(=O)oc2c(C)c(O)ccc12 | 2% | x | x | -1% | 9%[59 µM] | 59%
COc1ccc2c(c1)NC(c1cccnc1)=NC(c1ccc(F)cc1)=N2 | -32% | x | x | -20% | -18%[59 µM] | 17%
O=C(CSc1nnc(-c2ccco2)n1CC1CCCO1)N1CCCCC1 (configuration not stated) | -4% | 2% | 7% | -13% | u | 6%
COc1cc(-c2nn3c(-c4ccccc4)nnc3s2)cc(OC)c1OC | 1% | -4% | -2% | -21% | 45µM* | 23%
Cc1ccc(C(=O)CC(C(=O)O)P(=O)(c2ccccc2)c2ccccc2)cc1 (configuration not stated) | -26% | 18% | 3% | -21% | 71µM* | 5%
COc1ccc(S(=O)(=O)N[C@@H](CSCc2ccccc2)C(=O)O)cc1 | u | -3% | x | -17% | 50µM* | 18%
COc1ccccc1N1CCN(c2nc3ccccc3n3cnnc23)CC1 | 2% | x | x | -15% | -9%[59 µM] | 6%
C1=C(c2ccc(-c3ccccc3)cc2)Nc2ncnn2C1c1ccco1 (configuration not stated) | -12% | u | 0% | -27% | 32µM* | 24%
COc1ccccc1C(=O)NNC(=S)NC(=O)c1ccco1 | 7% | -6% | 6% | -29% | 28µM* | 24%
COCCCN1C(=O)c2ccccc2CC1(C)C(=O)NC1CCCCC1 (configuration not stated) | 1% | x | x | 0% | 1%[59 µM] | 27%
CCOC(=O)c1ccc(NC(=O)c2ccc(=O)n(Cc3cccc(C)c3)c2)cc1 | 3% | x | x | -16% | 7%[59 µM] | 18%[57 µM]
Cc1nc(NC(=O)c2ccccc2)sc1-c1csc(Nc2ccc(F)cc2)n1 | u | -7% | -1% | x | 32µM* | x
CCCOc1ccc(/C=C2\SC(=S)N(CC3CCCO3)C2=O)cc1 (configuration not stated) | u | -2% | -18% | u | 3.5µM* | u
SMILES | BAZ2B inh | Sfp inh | L3MBTL1 block | JMJD2A Tudor | G9a block | HP1b chromo inh
O=C(CNC(=O)c1ccncc1)N/N=C/c1ccc(O)cc1O | u | 21% | -29% | u | 0% | 43%
COc1ccc(OC)c(NC(=O)c2c(NCc3cccs3)sc3c2CCCCC3)c1 | 22µM* | x | x | u | 11µM* | -1%
Cc1ccc(Cn2cc(C(=O)c3ccc4c(c3)OCO4)c(=O)c3cc(C)ccc32)cc1 | -28% | x | x | u | -42%[59 µM] | -4%
Oc1ccc(O)cc1 | x | u | x | x | 6µM* | x
O=C(O)/C(=C\C(=O)c1ccccc1)Nc1ccccc1 | 79µM* | -27% | -3% | x | 20µM* | x
N#Cc1ccccc1CSc1ccc(-c2nc3ccccc3[nH]2)cn1 | 4% | 4.5µM* | 16% | -11% | u | -3%
CC1=C(c2ccc(C)c(C)c2)S(=O)(=O)N=C1N1CCC(C(=O)N2CCC(C)CC2)CC1 | 0% | x | x | -2% | 6%[59 µM] | 57%
COc1ccc(C2CC(c3ccccc3)=NN2c2ccc(N)cc2)cc1 (configuration not stated) | 40µM* | -11% | -13% | u | 45µM* | u
COc1ccc2c(c1)CCCC(Br)C2=O (configuration not stated) | x | x | x | 50µM* | x | u
N#CCCN1CCN(S(=O)(=O)c2cc(Cl)ccc2Cl)CC1 | 0% | 15% | 5% | -2% | 8% | 23%
CCc1ccc(-n2c(=O)c3sc4ccccc4c3n(CC(=O)N(CC)Cc3ccccc3)c2=O)cc1 | -15% | x | x | 3% | -1%[59 µM] | 52%
c1ccc2c(c1)NCC1CCCN21 (configuration not stated) | 45µM* | 13% | x | 50µM* | 2.2µM* | u
O=C1/C(=C/c2ccc(O)cc2)SC(=S)N1CC1CCCO1 (configuration not stated) | u | -16% | -17% | u | u | -22%
CC(C)=CCC1=C(O)[C@](O)(CC=C(C)C)C(=O)C(C(=O)CC(C)C)=C1O | x | -2% | x | x | x | x
CCOc1ccc(C(=O)Nc2ccc(-c3nc4ccccc4[nH]3)cc2)cc1[N+](=O)[O-] | -25% | 11% | -5% | 79µM* | 6%[59 µM] | 61%
COc1ccc2c(c1)c(=O)c(S(=O)(=O)c1ccc(F)cc1)cn2Cc1ccccc1Cl | 1% | x | x | -12% | u | 37%
CC(C)CCNC(=O)CN(Cc1ccco1)C(=O)CCC(=O)Nc1nccs1 | 4% | 25% | x | -12% | -9% | 22%
Cc1cc(-c2ccc(C(C)C)c(S(=O)(=O)NCc3ccco3)c2)on1 | 50µM* | -4% | x | -34% | 79µM* | 23%
COc1cccc(CNC(=O)CSC2=Nc3ccccc3N=C(c3ccc(F)cc3)C2)c1 | -8% | x | x | -14% | 0%[59 µM] | 5%[57 µM]

Source: PubChem (National Center for Advancing Translational Sciences (NCATS))
